# APEX1 inh – inhibitors of human APE1 endonuclease; hit rate 0.35% among 350,000; recombinant APE1, TAMRA/BHQ-2 abasic DNA cleavage fluorescence; Potency, µM (top dose mostly 65.8 µM), for inactives: top-dose activity change, negative = inhibition, actives largely listed as inhibitors; P27695; AID 2517;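 also: plate controls were vehicle for no effect and reference inhibitor for full effect; nearly all actives have a fitted effect of over 55% in size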
#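 APE1 at 0.75 nM final was preincubated with compound 15 min at room temperature, then 50 nM double-stranded THF abasic-site substrate (5'-TAMRA/3'-BHQ-2) was added. Fluorescence (ex 525/em 598 nm) was read kinetically; third-minus-first read gave activity.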
# FEN1 inhibitor – human FEN1 inhibition. P39748. Recombinant FEN1 flap cleavage, fluorescence, 15 min. Potency, µM (doses to about 114 µM), without a hit: top-dose activity change, negative = inhibition, usual class: inhibitors. hit rate 0.35% among 390,000. AID 588795; also: nearly all actives have a fitted effect of over 65% in size
#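 Nuclease activity of 10 nM FEN1 was measured after 15 min of room-temperature exposure to titrated compounds, by adding 50 nM flap substrate and reading plates at 0 and 15 min.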
# Tb PGK inh – inhibitors of T. brucei phosphoglycerate kinase; P07378; hit rate 0.043% among 380,000; Potency, µM (doses to about 57.5 µM), for inactives: at the top dose activity change, negative = inhibition, actives largely listed as inhibitors; PGK/GAPDH coupled, Kinase-Glo luminescence, 60 min; also: nearly all actives have a fitted effect of over 60% in size
#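 Recombinant glycosomal PGK reaction used 1,3-bisphosphoglycerate generated in-well by GAPDH (100nM final) in 100mM TEA pH 7.6, 5mM MgCl2, 0.01% Tween-20. After 60 minutes at room temperature, ATP was read by Kinase-Glo Plus luminescence end-point.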
# RECQ1 inh-1 – blocks DNA unwinding by human RECQ1 | AID 2549 | Potency, µM (top dose mostly 57.3 µM), without a hit: at the top dose activity, negative = inhibition, actives largely listed as inhibitors | RECQ1 DNA unwinding, red fluorescence kinetic read | hit rate 0.54% among 240,000;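 also: plate controls were vehicle for no effect and no enzyme for full effect; nearly all actives have a fitted effect of over 30% in size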
#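 RECQ1T1 50 nM; forked duplex (20 bp + 30-nt ss tails) 200 nM, ATP 2 mM final; pH 8.0, 2 mM MgCl2, 2.5 ug/ml poly(dI-dC); 15 min compound preincubation; discontinuous kinetic read over 2 h at RT.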
# BLM helicase inh – Bloom syndrome helicase (human) inhibition; P54132; recombinant BLM DNA unwinding, fluorescence dequenching; Potency, µM (highest dose often 56.1 µM), inactives show at the top dose activity change, negative = inhibition, actives largely listed as inhibitors; hit rate 0.2% among 350,000;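 also: plate controls were vehicle for no effect and no enzyme for full effect; nearly all actives have a fitted effect of over 35% in size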
# Target sequence (P54132 whole entry, looked up): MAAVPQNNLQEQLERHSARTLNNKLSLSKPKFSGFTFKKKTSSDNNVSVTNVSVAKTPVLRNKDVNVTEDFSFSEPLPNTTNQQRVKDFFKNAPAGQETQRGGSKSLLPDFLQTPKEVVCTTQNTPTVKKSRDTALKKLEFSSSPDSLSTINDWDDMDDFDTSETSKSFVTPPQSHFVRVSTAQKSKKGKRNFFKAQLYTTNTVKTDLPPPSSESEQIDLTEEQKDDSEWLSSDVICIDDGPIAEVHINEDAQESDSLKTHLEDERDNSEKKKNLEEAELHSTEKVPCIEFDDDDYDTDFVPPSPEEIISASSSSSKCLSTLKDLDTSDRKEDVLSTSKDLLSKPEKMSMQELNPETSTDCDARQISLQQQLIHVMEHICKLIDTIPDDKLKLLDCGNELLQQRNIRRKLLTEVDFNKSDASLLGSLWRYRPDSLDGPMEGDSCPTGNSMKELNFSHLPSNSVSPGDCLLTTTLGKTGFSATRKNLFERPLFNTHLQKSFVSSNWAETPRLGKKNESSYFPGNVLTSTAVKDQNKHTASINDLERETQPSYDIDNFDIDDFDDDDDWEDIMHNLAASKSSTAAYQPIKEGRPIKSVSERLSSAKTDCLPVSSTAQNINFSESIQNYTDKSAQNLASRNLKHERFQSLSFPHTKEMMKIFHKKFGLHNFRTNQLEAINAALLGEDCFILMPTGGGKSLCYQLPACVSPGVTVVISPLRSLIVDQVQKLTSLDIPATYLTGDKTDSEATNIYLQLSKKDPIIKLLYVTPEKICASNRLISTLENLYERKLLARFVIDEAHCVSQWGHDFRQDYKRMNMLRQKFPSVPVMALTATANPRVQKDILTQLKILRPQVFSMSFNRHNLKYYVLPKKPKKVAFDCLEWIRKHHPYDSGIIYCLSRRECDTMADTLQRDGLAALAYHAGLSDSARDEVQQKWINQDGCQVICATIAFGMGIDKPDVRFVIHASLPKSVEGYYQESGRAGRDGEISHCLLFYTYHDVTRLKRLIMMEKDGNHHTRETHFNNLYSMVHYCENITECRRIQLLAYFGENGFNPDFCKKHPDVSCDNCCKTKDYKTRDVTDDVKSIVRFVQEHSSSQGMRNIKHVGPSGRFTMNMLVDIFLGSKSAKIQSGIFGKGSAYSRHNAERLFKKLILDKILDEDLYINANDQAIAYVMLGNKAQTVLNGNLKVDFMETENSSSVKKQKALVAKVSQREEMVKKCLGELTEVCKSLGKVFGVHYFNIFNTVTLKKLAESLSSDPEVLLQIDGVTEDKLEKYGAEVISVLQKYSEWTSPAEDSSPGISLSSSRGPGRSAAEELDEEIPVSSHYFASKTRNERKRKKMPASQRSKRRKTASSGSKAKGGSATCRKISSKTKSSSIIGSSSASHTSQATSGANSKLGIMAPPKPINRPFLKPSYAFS
# RECQ1 inh conf – confirmation of human RECQ1 helicase inhibitors; RECQ1 helicase DNA unwinding, fluorescence; shares compounds with RECQ1 inh-1; Potency, µM (doses to about 229 µM), for the others: at the top dose activity change, negative = inhibition, hits mostly inhibitors; hit rate 28% among 610; AID 2708; also: nearly all actives have a fitted effect of over 45% in size
# RECQ1 ADP FP – ADP displacement flagged in RECQ1 inhibitor counter-screen; shares compounds with RECQ1 inh-1; ADP fluorescence polarization displacement counterscreen; Potency, µM (series often up to 228 µM), inactives show top-dose activity change, negative = inhibition, usual class: inhibitors; hit rate 27% among 530; also: nearly all actives have a fitted effect of over 45% in size
# RECQ1 inh-2 – confirmation of human RECQ1 helicase inhibitors. shares compounds with RECQ1 inh-1. recombinant RECQ1 DNA unwinding, red fluorescence. Potency, µM (highest dose often 119 µM), for inactives: at the highest dose activity, negative = inhibition, hits mostly inhibitors. hit rate 15% among 1,100; also: nearly all actives have a fitted effect of over 50% in size
# * marks the source's active call; other numbers are inactive results; i = inactive; ? = inconclusive; . = no result given; + = active, no number; [ ] = another dose, or the depositor's remark. Compounds with a hit are over-represented: about 0.74% of the library has one in this group of screens. Calls follow the shape of the dose curve; as a rule, active = well fitted curve in the direction sought with a large enough effect; inconclusive = small, poorly fitted or top-dose-only effect, or another doubt; inactive = no such curve, though single readings can be large; an effect the other way counts as inactive or inconclusive. Unless noted, % is scaled to controls: 0 for no effect and ±100 for the full control effect; potency is read from the fitted curve at half-maximal effect.
SMILES,APEX1 inh,FEN1 inhibitor,Tb PGK inh,RECQ1 inh-1,BLM helicase inh,RECQ1 inh conf,RECQ1 ADP FP,RECQ1 inh-2
O=CC(=O)c1ccc(Br)cc1,.,-7%,.,.,.,.,.,.
CCC(C)CCCCC(=O)NC(CCN)C(=O)NC(C(=O)NC(CCN)C(=O)NC1CCNC(=O)C(C(C)O)NC(=O)C(CCN)NC(=O)C(CCN)NC(=O)C(CC(C)C)NC(=O)C(Cc2ccccc2)NC(=O)C(CCN)NC1=O)C(C)O (stereo not given),.,.,.,5µM*,7.9µM*,2.8µM*,?,.
O=C(COc1ccccc1[N+](=O)[O-])N/N=C/C=C/c1ccco1,0%,14%,i,-22%,?,.,.,.
COc1ccc(NS(=O)(=O)c2ccc(O)c(NC(=O)c3ccc(S(=O)(=O)N4CCCCCC4)cc3)c2)cc1,3%,-13%,-2%,6%,-19%,-13%,10%,.
COc1ccc2nc3cc(Cl)ccc3c(Nc3cc(C(C)C)c(O)cc3C)c2c1,-3%,-3%,i,-2%,-2%,.,.,.
CC(C)(C)c1nn(-c2ccccc2)c2[nH]c(=O)c(CNc3ccc4c(c3)OCCO4)cc12,?,?,0%,-5%,-13%,.,.,.
CCOC(=O)c1ccc(NC(=S)N2CCSC2c2ccc(Cl)cc2)cc1 (stereo not given),-2%,-13%,4%,?,-6%,.,.,-10%
O=C(/C=C/c1ccccc1)NCCc1ccccc1,7.9µM*,-7%,?,18µM*,-20%,11%[114 µM],?,?
COc1ccc(C(=O)N=c2nc3ccccn3s2)cc1,2%,-2%,-19%,-13%,4%,.,.,.
CN(C)c1ccc(-c2nc(NC3CCNCC3)c3ccccc3n2)cc1,?,.,.,?,?,.,.,20µM*
CCCC1=C/C(=C/c2ccc(-c3ccccc3OC)o2)C(=O)O1,8%,7%,-1%,22µM*,-11%,?,.,.
COc1nc(C)cc(C)c1S(=O)(=O)c1ccccc1C,10%,3%,9%,.,-6%,.,.,.
Cc1ccccc1OCC(=O)OCC(=O)NCC1CCCO1 (stereo not given),11%,-7%,i,-14%,3%,.,.,.
COc1ccc(C2=Nn3c(nnc3-c3ccccc3O)SC2)cc1OC,-2%,.,.,-7%,-11%,.,.,.
CCCSc1nc2cc(C)c(C)cc2n1CC(C)O (stereo not given),9%,-5%,i,-9%,-1%,.,.,.
CN1CC(O)C2=CC(=O)C(=O)C=C21 (stereo not given),0.4µM*,.,.,2.8µM*,.,+,10µM*,.
CCOC(=O)C1=C(C)N=c2s/c(=C\c3ccc(O)c([N+](=O)[O-])c3)c(=O)n2C1c1ccccc1OC (stereo not given),-15%,-13%,7%,.,-6%,.,.,.
COc1ccc(NC(=O)CCNS(=O)(=O)c2ccc3c(c2)CCC(=O)N3)cc1,2%,-14%,.,-4%,-1%,14%,?,.
Cc1cc(C(=O)CSc2nnc(-c3ccco3)o2)c(C)n1CC1COc2ccccc2O1 (stereo not given),?,13%,-6%,32µM*,-9%,.,.,-10%
COc1cc(C(C)n2nnc3ccccc32)ccc1O (stereo not given),.,.,-7%,.,.,.,.,.
COc1cc(OC)c(C#N)c(S(=O)(=O)Cc2ccccc2)c1,0%,-6%,-1%,i,-6%,.,.,.
O=C(COC(=O)CCS(=O)(=O)c1ccccc1)Nc1ccc(N2CCCCC2)cc1,13%,15%,-4%,.,.,.,.,.
CCc1sc(Nc2cccc(Cl)c2C)nc1-c1cc2cccc(OC)c2oc1=O,.,-18%,8%,.,-5%,.,.,.
O=C(O)CCSc1nnc(COc2ccc([N+](=O)[O-])cc2)n1-c1ccccc1,-2%,-4%,-8%,-1%,-4%,0%,2%,.
COc1cccc(CN2CCN(C(=O)c3ccc(-c4ccccc4)cc3)CC2)c1,13%,-6%,3%,25µM*,-2%,.,.,-27%
SMILES,APEX1 inh,FEN1 inhibitor,Tb PGK inh,RECQ1 inh-1,BLM helicase inh,RECQ1 inh conf,RECQ1 ADP FP,RECQ1 inh-2
COc1ccc(NC(=O)c2csc(Cc3ccc(Cl)cc3)n2)cc1,6%,-12%,-10%,?,-10%,.,.,-48%
O=C(NCC1CCNCC1)c1ccncc1,17%,-5%,3%,-2%,4%,.,.,.
COc1ccc(C2CC(=O)C(C=NCCN3CCN(C(=S)Nc4ccccc4)CC3)=C(O)C2)cc1 (stereo not given),-9%,-3%,i,-6%,-9%,.,.,.
O=C(COC(=O)CCC(=O)c1ccc(Cl)cc1)NCc1ccco1,?,-3%,?,?,2%,.,.,?
COc1ccccc1/C=C/C=c1\sc2nc(=O)c(Cc3ccccc3)nn2c1=O,?,79µM*,-15%,?,?,.,.,?
Cc1cc(NS(=O)(=O)c2ccc(Nc3nc(-c4ccc(C)c(C)c4)cs3)cc2)no1,1%,-15%,-3%,4%,?,.,.,.
CS(=O)(=O)N1CCN(c2ccc([N+](=O)[O-])c(NCc3ccc(Cl)cc3)c2)CC1,2%,-5%,-7%,32µM*,16µM*,.,.,?
CC(=O)C1=C(O)C(=O)N(Cc2cccnc2)C1c1ccc(Cl)cc1 (stereo not given),-10%,-4%,-8%,-5%,2%,.,.,.
CCc1cc(=O)n2[nH]c(C)c(-c3ccccc3OC)c2n1,14%,12%,1%,i,-3%,.,.,.
CN1CCN(S(=O)(=O)c2ccc(NC(=S)NC(=O)C3CCCCC3)cc2)CC1,-3%,-4%,-1%,?,-2%,.,.,-17%
O=S(=O)(Nc1nc2ccccc2nc1Nc1cccc(S(=O)(=O)N2CCCCC2)c1)c1ccccc1,-6%,4%,-19%,?,-19%,.,.,?
COc1ccc(NC(=O)c2ccc(S(=O)(=O)N3CCOCC3)cc2)c(OC)c1,-2%,0%,1%,-2%,0%,.,.,.
COc1ccc(S(=O)(=O)/N=C2/NC(=O)/C(=C/c3ccco3)S2)cc1,?,-8%,-8%,?,5%,.,.,-27%
COC(=O)CSc1cc(C)nc2ccc(OC)cc12,-2%,-6%,-7%,-1%,-7%,.,.,.

# Assay outcomes from PubChem.
